# Laboratory results as given in PubChem BioAssay AID720541 (National Center for Advancing Translational Sciences (NCATS), 2013).
# About 420 (32%) of roughly 1,300 compounds were called active. Another 32% or so got no clear call; they are omitted. Some of the results follow. Unmarked numbers belong to inactive results. The call rests on the fitted dose curve; in most records, active means well fitted inhibition curve with a large enough effect; inconclusive means small, poorly fitted or top-dose-only effect; inactive means no such curve, though single readings can be large or run the other way.
# Target: C-terminal-binding protein 1 (Homo sapiens) (UniProt Q13363)
# Experiment: qHTS for Inhibitors of the Phosphatase Activity of Eya2: Carboxyl-terminal binding protein (CtBP) Counterscreen for Cherry-picked Compounds; further: nearly all actives have a fitted effect of over 65% in size
# Settings: purified protein-protein binding, AlphaScreen, 3 h; series mostly up to 46.1 µM; activity change, negative = inhibition: at the top concentration
# In short: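 AlphaScreen using 25 nM GST-E1A with 25 nM CtBP-6xHIS; compounds at 2.5 nM–46 uM final, 2 h at room temperature, then donor/acceptor beads (20 ug/mL) for 1 h in the dark. Signal normalized to E1A peptide inhibitor (maximum inhibition) and DMSO.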
# On the % scale 0 is the no-effect control and ±100 the full control effect; potency means the concentration at half of the fitted maximal effect.
Structure (SMILES),Potency,"activity change, negative = inhibition [%]"
O=C1/C(=C\c2cccc([N+](=O)[O-])c2O)SC(=S)N1Cc1ccccc1,8.49 µM (active),
Cc1cccc(C#Cc2ccccc2)n1,,29
COc1ccccc1OCC(=O)Nc1ccc(C(=O)Nc2ccccc2C(=O)O)cc1,16.9 µM (active),
COc1ccc(-n2c(SCC(=O)Nc3cc(C(=O)O)ccc3C)nc3ccccc3c2=O)cc1Cl,8.49 µM (active),
O=C1NC(=O)/C(=C\c2ccccc2OCc2cccc([N+](=O)[O-])c2)N1,,-13
COC(=O)c1sc2cc(C(F)(F)F)cnc2c1-c1cccnc1,,2.52
O=C(CSc1ccc(-c2ccccn2)nn1)N1CCCCC1,7.57 µM (active),
CC1Cc2ccccc2N1C(=O)C1CCCN1S(=O)(=O)c1ccc(Cl)cc1 (centres undefined),,16
O=C(O)CCc1c2ccc(=O)c(O)c-2oc2c(O)c(O)ccc12,16.9 µM (active),
CCOc1ccc(S(=O)(=O)NCc2ccc(C)cc2)c2cccnc12,,-4.12
COc1ccc(C(=O)/C=C/Nc2ccc(S(=O)(=O)Nc3nc(C)cc(C)n3)cc2)cc1OC,12 µM (active),
c1ccc2cc(CSCc3nc4ccccc4[nH]3)ccc2c1,,-16.5
O=c1[nH][nH]cc1C=Nc1cc(Cl)ccc1O,8.49 µM (active),
COc1ccc(/C=C/C(=O)Nc2ccc3nc4n(c(=O)c3c2)CCCC4)cc1,,-17.7
Cc1cc(Br)c(NC(=O)c2ccccc2[N+](=O)[O-])cc1C,,0.85
CCOc1ccc2c(c1)-c1c(ssc1=S)C(C)(C)N2C(=O)CSC1=NCCS1,15.1 µM (active),
CCOC(=O)/C(C#N)=C/c1ccc(OC(=O)c2ccccn2)cc1,7.57 µM (active),
CN1C=C/C(=C\c2cc[n+](C)c3ccccc23)c2ccccc21,15.1 µM (active),
O=C(Oc1ccc2ccc(=O)oc2c1)c1cccs1,,-6.55
C/C(N)=C(/C#N)C(=O)CSc1nnc(Nc2cccc(C)c2)s1,,-9.35
C=CCn1c(C)cc(C(=O)COc2ccc(N(C)S(=O)(=O)c3ccc(NC(C)=O)cc3)cc2)c1C,,-22.4
Cc1cc(C(=O)COC(=O)c2ccc(O)cc2)c(C)n1CCc1ccc(F)cc1,,-11.6
CC(=O)Nc1ccc(S(=O)(=O)Nc2ccc(N3CCCCC3)cc2)cc1,8.49 µM (active),
OC(c1ccc(Cl)cc1)c1nccc2ccccc12 (centres undefined),,9.19
Nc1nc2cc3ccccc3cc2[nH]c1=O,,-9.19

Structure (SMILES),Potency,"activity change, negative = inhibition [%]"
COc1cc(N)c(Cl)cc1C(=O)N[C@H]1CCN(CCCOc2ccc(F)cc2)C[C@H]1OC,,6.45
CC1CCN(CC2C(=O)O[C@@H]3C[C@@]4(C)CCC[C@H](C)C4=C[C@H]23)CC(C)(C)C1 (some centres undefined),,-5.73
O=C(NN1C(=O)/C(=C/C=C/c2ccco2)SC1=S)c1ccncc1,12 µM (active),
N#C/C(=C/c1ccc(OC(=O)c2ccc(Br)s2)cc1)c1nc2ccccc2[nH]1,,4.6
Cn1c(=O)n(Cc2ccc(F)cc2)c(=O)c2c1nc1n2CCN1Cc1ccco1,10.7 µM (active),
Oc1c(Br)cc(Br)cc1CNc1cccc2cccnc12,5.36 µM (active),
CCOc1ccc2ccccc2c1C(=O)N[C@@H]1C(=O)N2[C@@H]1SC(C)(C)[C@@H]2C(=O)O,,-4.22
Cc1ccc(-n2[nH]c(C)c(C=Nc3ccc(S(=O)(=O)Nc4nccs4)cc3)c2=O)cc1C,7.57 µM (active),
C/C(=C1/C=Nc2ccccc21)c1ccc(N(C)C)cc1,16.9 µM (active),
COc1ccccc1-n1c(SCC(=O)Nc2cc(C)on2)nc2c(c1=O)SCC2,,-4.85
CC(=O)Nc1ccc(S(=O)(=O)O)c2cc(S(=O)(=O)O)c(N=Nc3ccc(N=Nc4ccc(S(=O)(=O)O)cc4)c4ccc(S(=O)(=O)O)cc34)c(O)c12,1.69 µM (active),
COc1ccc(CNC(=O)C2CCN(S(=O)(=O)c3ccc4nc5c(c(C(=O)O)c4c3)CCCC5)CC2)cc1,12 µM (active),
CCC(=O)NC(c1ccc(OC)c(OC)c1)c1cc(Cl)c2cccnc2c1O (centres undefined),1.69 µM (active),
N#Cc1ccc(CSc2nnc(-c3c[nH]c4ccccc34)n2-c2ccccc2)cc1,,-10.5
O=S(=O)(Nc1cccc2cccnc12)c1ccccc1Br,9.53 µM (active),
COc1cccc(NC(=O)c2ccc3c(c2)CCN3S(C)(=O)=O)c1,,-12.5
COc1ccc(C(=O)Nc2nnc(-c3ccccc3)o2)cc1OC,19 µM (active),
O=C(Oc1cccnc1)c1ccc([N+](=O)[O-])cc1Cl,,-23.8
Cc1nc2c(C(=O)Nc3ccc(N4CCCC(O)C4)cc3)snc2c(=O)[nH]1 (centres undefined),,-14.4
CC1=CC(C)(C)n2c(O)c(C3=NC(=S)NC3=O)c3cc(OC(=O)c4cccc5ccccc45)cc1c32,,-29.4
Cc1nnc2sc(SCC(=O)Nc3ccc(Br)cc3)nn2c1=O,2.13 µM (active),
Nc1[nH]nc2ncc3cc4ccccc4nc3c12,10.7 µM (active),
Cc1cc(O)cc(O)c1/C=N/NC(=O)c1ccc2c(c1)OCCO2,8.49 µM (active),
O=c1cc(CSc2ccc(Cl)cc2)nc(-c2ccccn2)[nH]1,2.13 µM (active),
